Activity calls are given as the source filed them. How the source made its calls: active means hit-call score of the fitted dose curve at least 0.9, where 1 is the maximum; inactive means score below 0.9.

Read-out in this test: DNA damage-inducible transcript 3 (DDIT3), DDIT3 (gene 1649)
In words: LTEA_HepaRG_DDIT3: Life Technologies and Expression Analysis (LTEA) Assay for DNA damage-inducible transcript 3 (DDIT3) using HepaRG (AID 2283488). Conditions: mRNA level, 48 h; actives raise or lower the signal. As to the method: LTEA_HepaRG is a cell based, multiplexed-readout assay that uses HepaRG, a human liver cell line, with measurements taken at 48 hours after chemical dosing on a 96-well plate.LTEA_HepaRG_DDIT3 is one of 102 assay component(s) measured in the LTEA HepaRG cell culture assay. It is a marker of Oxidative Stress.Data from the assay component LTEA_HepaRG_DDIT3 was analyzed into 1 endpoint. This assay endpoint, LTEA_HepaRG_DDIT3, was analyzed with bidirectional fitting relative to DMSO as the negative control and baseline of activity. Using a type of inducible reporter, measures of mRNA induction for gain or loss-of-signal activity can be used to understand regulation of transcription factor activity. To generalize the intended target to other relatable targets, this assay endpoint is annotated to the dna binding intended target family, where the subfamily is basic leucine zipper.
A total of 1060 chemcials from the ToxCast library were tested in eight-point concentration-response experiments. Cell culture and cytotoxicity assays were conducted at Thermo Fisher Scientific's Custom Services facility (Madison, WI). A single lot of human HepaRG cells (Thermo Fisher Scientific, Frederick, MD) was used for the cell culture experiments. 96-well format collagen type I coated plates of human HepaRG cells were prepared using established methods. Briefly, cryopreserved HepaRG cells were thawed, plated at a density of approximately 100,000 cells/well in HepaRG Thaw, Plate, and General Purpose media (HPRG770, Thermo Fisher Scientific), and incubated for 48 hours. 0.5% DMSO was selected as vehicle control to balance the requisite need of DMSO in HepaRG cultures to maintain differentiation (for example, baseline metabolism, proportions of hepatocytes vs. cholangiocytes), while enabling further hepatic receptor pathway activation (for example, PXR and CAR) in response to chemical exposure. 48 hours after plating, the culture medium was replaced with HepaRG Serum-Free Incudtion Media. Cells were exposed to each test chemical in duplicate and maintained in CO2 incubators for another 48 hours. Chemical plates were thawed to room temperature and 200x concentrations of treatment groups were prepared. 8-point conentration-reponse curves were made with the highest exposure at 100 uM, followed by half-log dilutions, all in 0.5% DMSO. Each test plate contained variouse controls, induction positive controls (1mM phenobarbital), cytotoxicity positive controls ([…] aflatoxin B1), vehicle controls (0.5% DMSO), and total lysis controls (0.5% DMSO). Cell morphology images were taken using an Essen IncuCyte FLR automated microscope, with six 96-well plates imaged in about 24 minutes. Images were captured and exported and JPEG files. Spent culture media was transfered to black-well plates for the LDH assay, and remaining media was sorted at -80 C for later use. Cells were treated with RLT buffer and frozen until shipped for gene expression analysis. Total RNA was isolated from the cell suspension in 75 uL of Buffer RLT (Qiagen, Germantown, MD 20874) by Quintiles/Expression Analysis (Durham, NC) using a custom isolation procedure. Total RNA from each plate well was transferred to a preamplification plate. Fluidigm's 96.96 Dynamic ArrayTM (Fluidigm, Amsterdam, the Netherlands) technology was used for gene expression analyses by quantitative reverse transcription polymerase chain reaction (qRT-PCR, performed by Quintiles/Expression Analysis, Durham, NC)89. Standard TaqManTM Assays (Applied Biosystems/ThermoFisher Scientific, Foster City, CA) were used to assess the expression of 93 genes selected based on their selectivity and sensitivity to important hepatic receptors known to be modulated by environmental chemicals; importance in human hepatocyte functionality; and hepatotoxicity. […]
In the case of `COS(C)(=O)=O`, the result was inactive.

As to `Cc1nc(-c2ccccn2)ncc1C(=O)Nn1cc(C)c2cc(F)ccc21`, the compound was called inactive.

`CCOC(N)=O`: the result was inactive.

Regarding `Cc1ncc([C@@H](CCCCCCc2ccc3c(n2)NCCC3)CC(=O)O)cn1`, the result was inactive.

`Cn1c(=O)c2[nH]cnc2n(C)c1=O`: the call was inactive.

With `C[C@]12C=CC(=O)C=C1CC[C@H]1[C@@H]3C[C@@H](O)[C@](O)(C(=O)CO)[C@@]3(C)C[C@H](O)[C@@]12F`, the compound was called inactive.

For the compound `CC1(C)C(=O)N(Cl)C(=O)N1Cl`, the outcome was inactive.

Regarding `Cn1cc[nH]c1=S`, the compound was classed as inactive.

As for `CCCCCCCCN(C)C`, the result was inactive.

Turning to `CCCCCCCCCC`, the compound was classed as inactive.

Regarding `C[C@@H](Oc1ccc(CNC(=O)c2cccnc2Oc2ccc3c(c2)OCO3)c(F)c1)C(=O)O`, the outcome was inactive.

Turning to `CCCCCCCCCCCCCCO`, the outcome was inactive.

In the case of `CCCCN1C(=O)[C@@H]([C@H](O)C2CCCCC2)NC(=O)C12CCN(Cc1ccc(Oc3ccc(C(=O)O)cc3)cc1)CC2`, the AC50 (usually the midpoint of the concentration-response curve, whichever way the signal moves) was 3.66 µM (active).

As for `NC(=O)N1c2ccccc2C=Cc2ccccc21`, the result was inactive.

Regarding `CCN(CC)C(=S)SSC(=S)N(CC)CC`, the result was inactive.

`C=CN1CCCC1=O`: the call was inactive.

As to `OC[C@H]1O[C@@H]2O[C@H]3[C@H](O)[C@@H](O)[C@@H](O[C@H]4[C@H](O)[C@@H](O)[C@@H](O[C@H]5[C@H](O)[C@@H](O)[C@@H](O[C@H]6[C@H](O)[C@@H](O)[C@@H](O[C@H]7[C@H](O)[C@@H](O)[C@@H](O[C@H]1[C@H](O)[C@H]2O)O[C@@H]7CO)O[C@@H]6CO)O[C@@H]5CO)O[C@@H]4CO)O[C@@H]3CO`, the compound was classed as inactive.

Consider `CCCCCCOC(=O)CC(CC(=O)OCCCCCC)(OC(=O)CCC)C(=O)OCCCCCC`, for which the outcome was inactive.

Take `O=C(O)c1ccc2c(c1)nc(C(=O)NC1CCN(C3CC3)CC1)n2Cc1cc(-c2ccc(Cl)s2)on1`: the call was inactive.

For `CC(C)C(=O)Nc1ccc([N+](=O)[O-])c(C(F)(F)F)c1`, the AC50 is 87.5 µM (active).

Regarding `CC(=O)c1ccccc1`, the outcome was inactive.

As for `OC(Cn1cncn1)(Cn1cncn1)c1ccc(F)cc1F`, the call was inactive.

Regarding `CCCCOC(=O)c1ccccc1`, the call was inactive.

`c1ccc(C(O[C@@H]2CCCN(CCc3ccc4c(c3)OCO4)C2)c2ccccc2)cc1`: the AC50 was 63.6 µM (active).

For the compound `O=C(O)[C@H](O)[C@@H](O)C(=O)O`, the compound was called inactive.

Regarding `CC(C)CC(C)O` (stereo not given), the result was inactive.

Regarding `c1ccc2c(c1)-c1cccc3c1c-2cc1ccccc13`, the AC50 was 7.35 µM (active).

For the compound `CCCOc1ccc(S(=O)(=O)N2CCN(CC)CC2)cc1-c1nc2c(CC)n(Cc3ccccn3)nc2c(=O)[nH]1`, the AC50 is 69.6 µM (active).

For the compound `C=CCc1cc(S(=O)(=O)c2ccc(O)c(CC=C)c2)ccc1O`, the AC50 was 84.9 µM (active).

In the case of `CNC(C)=O`, the compound was called inactive.

As for `CC[C@H](C)C(=O)O[C@H]1C[C@H](O)C=C2C=C[C@H](C)[C@H](CC[C@@H](O)C[C@@H](O)CC(=O)O)[C@H]21`, the result was inactive.

Turning to `O=S1(=O)CCCO1`, the result was inactive.

Consider `OC(CCl)CCl`, for which the compound was classed as inactive.

Consider `CC(C)c1nnc2ccc(-c3ocnc3-c3cc(F)ccc3F)cn12`, for which the AC50 was 80.1 µM (active).

Turning to `COCc1nnc(-c2ccc[n+]([O-])c2)n1-c1c(Cl)c(Cl)cc2[nH]c(=O)c(=O)[nH]c12`, the outcome was inactive.

In the case of `CCCCCCCC1CCC(=O)O1` (stereo not given), the result was inactive.

Take `O=C(NO)C1(NS(=O)(=O)c2ccc(Oc3ccc(F)cc3)cc2)CCOCC1`: the AC50 is 77.8 µM (active).

`CCCCCCCC/C=C\CCCCCCCC(=O)OC[C@@H](O)[C@H]1OC[C@H](O)[C@H]1O`: the result was inactive.

In the case of `OCC(CO)(CO)CO`, the compound was classed as inactive.

On to `CCCCCOC(C)=O`, for which the compound was classed as inactive.

Values taken from PubChem BioAssay (EPA / NIEHS).
